The results in this text go back to PubChem BioAssay (EPA / NIEHS).

The nature of test [1]: ATG_CRE_CIS: Attagene CIS-FACTORIAL HepG2 Assay for human cAMP Responsive Element (CRE) binding protein 3 (AID 2282926). To be noted: HepG2 CRE cis-reporter, Attagene multiplexed mRNA; actives raise or lower the signal. An outline of the steps:
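Induced reporter mRNA from a CRE cis element, measured in HepG2 among many multiplexed units at 24 h. Detection used RT-PCR plus capillary electrophoresis of fluorescent fragments; DMSO served as negative control.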

Test [2] can be described thus: ATG_CMV_CIS: Attagene CIS-FACTORIAL HepG2 Assay for human CMV (Internal Marker) (AID 2282928).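 Further: endpoint acts as a background internal control marker rather than a target.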 The conditions noted are these: HepG2 CMV promoter reporter, transcription factor profiling; actives raise or lower the signal. An outline of the steps:
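24 h chemical treatment, HepG2 with transient multi-reporter transfection; RNA → oligo(dT) RT → PCR → 6-FAM extension → HpaI digest → CE fluorescence. Bidirectional fit, DMSO negative control.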

Active and inactive are the calls of the source. How the source made its calls: active means hit-call score of the fitted dose curve at least 0.9, where 1 is the maximum; inactive means score below 0.9.

As to `BrCC(Br)c1ccccc1` (configuration not stated), the call in test [1] and in test [2] was inactive.
`CC(=O)CN(CC(C)=O)N=O`: the result in test [1] and in test [2] was inactive.
Consider `Cl[C@H]1OCCO[C@@H]1Cl`, for which the molecule was called inactive in test [1] and in test [2].
For the molecule `Nc1nc(N)nc(Cl)n1`, the outcome in test [1] and in test [2] was inactive.
For the molecule `O=C(NC(=O)c1c(F)cccc1F)Nc1ccc(Cl)cc1`, the molecule was called inactive in test [1] and in test [2].
For `NC(=O)c1ccc(N)nc1`, the result in test [1] and in test [2] was inactive.
For the molecule `c1csc(-c2ccc(-c3cccs3)s2)c1`, the molecule was classed as inactive in test [1] and in test [2].
For `Fc1cccc(Cl)c1CCl`, the AC50 in test [1] was 41.8 µM (active). In test [2], the outcome was inactive.
On to `NNCCO`, for which the molecule was called inactive in test [1] and in test [2].
On to `c1cc[c]([Sb]([c]2ccccc2)[c]2ccccc2)cc1`, for which the call in test [1] was inactive. In addition, the AC50 in test [2] was 64.8 µM (active).
As for `C=CCc1ccccc1O`, the call in test [1] and in test [2] was inactive.
